# Reference: PubChem BioAssay (NCATS)
# Results filed as inconclusive are left out. Unmarked numbers belong to inactive results. Active and inactive are the calls of the source. Calls follow the shape of the dose curve; as a rule, active = well fitted inhibition curve with a large enough effect; inconclusive = small, poorly fitted or top-dose-only effect; inactive = flat fitted curve, though single readings scatter. Peptide text beside a SMILES is read from it.
# Columns and labels:
# [1] = qHTS profiling for inhibitors of Plasmodium falciparum proliferation (AID 504749); also: nearly all actives have a fitted effect of over 60% in size;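 as to activity, negative = inhibition: 0% = DMSO vehicle and full inhibition = artemisinin control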; conditions: P. falciparum in erythrocytes, SYBR Green DNA, 72 h
# Procedure, shortened: (§1)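 SYBR Green fluorescence of parasite DNA, read after lysis and overnight dark incubation, measured growth over 72 h in erythrocyte culture at 0.3% parasitemia and 2.5% hematocrit. Data normalised to DMSO and 0.29 uM artemisinin, with plate-drift correction.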
# 3D7 = experiment: as above; conditions: P. falciparum in erythrocytes, SYBR Green DNA, 72 h; series mostly up to 28.7 µM
# Procedure, shortened: as §1
# 7G8 = experiment: as above; conditions: P. falciparum in erythrocytes, SYBR Green DNA, 72 h; series mostly up to 28.7 µM
# Procedure, shortened: as §1
# [2] = at 28.7 µM (top of the series), parasite line A
# [3] = at 28.7 µM (top of the series), parasite line B
# [4] = at 12.8 µM (top of the series), parasite line A
# [5] = at 12.8 µM (top of the series), parasite line B
# Potency is read from the fitted curve at half-maximal effect.
smiles,measurement,setting,value
CCCCC(C)(O)C/C=C/[C@H]1[C@H](O)CC(=O)[C@@H]1CCCCCCC(=O)OC (some centres not stated),"activity, negative = inhibition",[1]; [2],0.758%
same,"activity, negative = inhibition",[1]; [3],3.16%
same,Potency,3D7,inactive
same,Potency,7G8,inactive
CCOc1ccc2c(c1)C(C)=CC(C)(C)N2,"activity, negative = inhibition",[1]; [2],-19.3%
same,"activity, negative = inhibition",[1]; [3],-4.99%
same,Potency,7G8,inactive
Cc1cn([C@H]2C[C@H](O)[C@@H](CO)O2)c(=O)[nH]c1=O,"activity, negative = inhibition",[1]; [2],4.1%
same,"activity, negative = inhibition",[1]; [3],-3.41%
same,Potency,3D7,inactive
same,Potency,7G8,inactive
COC(=O)C1=C(C#N)NC(C)=C(C(=O)OC(C)C)C1c1cccc([N+](=O)[O-])c1 (configuration not stated),Potency,[1]; parasite line A,8.91 µM (active)
same,Potency,[1]; parasite line B,11.2 µM (active)
same,Potency,3D7,8.91 µM (active)
same,Potency,7G8,10 µM (active)
CCCCC/C=C\C/C=C\CCCCCCCC(=O)O,"activity, negative = inhibition",[1]; [2],6.83%
same,"activity, negative = inhibition",[1]; [3],5.9%
same,Potency,3D7,inactive
same,Potency,7G8,inactive
O=C(O)CCC(=O)C(=O)O,"activity, negative = inhibition",[1]; [2],2.78%
same,"activity, negative = inhibition",[1]; [3],9.14%
same,Potency,3D7,inactive
same,Potency,7G8,inactive
CCNC(=O)[C@@H]1CCCN1C(=O)[C@H](CCCN=C(N)N)NC(=O)[C@H](CC(C)C)NC(=O)[C@@H](Cc1c[nH]c2ccccc12)NC(=O)[C@H](Cc1ccc(O)cc1)NC(=O)[C@H](CO)NC(=O)[C@H](Cc1c[nH]c2ccccc12)NC(=O)[C@H](Cc1cnc[nH]1)NC(=O)[C@@H]1CCC(=O)N1,Potency,[1]; parasite line A,4.47 µM (active)
same,Potency,[1]; parasite line B,5.62 µM (active)
same,Potency,3D7,7.08 µM (active)
same,Potency,7G8,1.12 µM (active)
O=C1CSC2(CCN(CCCN3c4ccccc4Sc4ccc(Cl)cc43)CC2)N1,"activity, negative = inhibition",[1]; [2],-17.8%
same,"activity, negative = inhibition",[1]; [3],-28.1%
same,Potency,7G8,11.2 µM (active)
O=C(Nc1ccc(Br)cc1)c1cc(Br)c(Br)s1,Potency,[1]; parasite line A,10 µM (active)
same,Potency,7G8,10 µM (active)
CCOc1ccc(N=Nc2ccc(N)cc2N)cc1,"activity, negative = inhibition",[1]; [3],14.7%
same,Potency,3D7,inactive
O=C(Nc1cccc(C(F)(F)F)c1)c1cc(Br)cc(Br)c1O,Potency,[1]; parasite line B,10 µM (active)
same,Potency,7G8,6.31 µM (active)
O=S(=O)(O)c1cc(O)c2c(N=Nc3ccc(Nc4ccccc4)c4c(S(=O)(=O)O)cccc34)cc(S(=O)(=O)O)cc2c1,Potency,3D7,inactive
CCCCC(=O)O[C@]1(C(=O)CO)[C@H](C)C[C@H]2[C@@H]3CCC4=CC(=O)C=C[C@]4(C)[C@@]3(F)[C@@H](O)C[C@@]21C,Potency,7G8,8.91 µM (active)
CC(C)N=c1cc2n(-c3ccc(Cl)cc3)c3ccccc3nc-2cc1Nc1ccc(Cl)cc1,"activity, negative = inhibition",[1]; [4],-13.2%
same,"activity, negative = inhibition",[1]; [5],-1.3%
same,Potency,7G8,3.98 µM (active)
COC(=O)[C@H]1[C@H]2CC3c4[nH]c5ccccc5c4CCN3C[C@@H]2CC[C@@H]1O (some centres not stated),"activity, negative = inhibition",[1]; [2],14.5%
same,"activity, negative = inhibition",[1]; [3],13.8%
same,Potency,7G8,inactive
O=S(=O)(O)O,"activity, negative = inhibition",[1]; [2],-14.8%
same,"activity, negative = inhibition",[1]; [3],2.3%
same,Potency,7G8,inactive
CC(=O)Oc1c(C)cc(OCC(O)CNC(C)C)c(C)c1C (configuration not stated),Potency,3D7,inactive
same,Potency,7G8,inactive
CCOC(=O)C1=C(C)NC(C)=C(C(=O)OCC)C1c1ccccc1C=CC(=O)OC(C)(C)C,Potency,[1]; parasite line A,11.2 µM (active)
same,Potency,3D7,11.2 µM (active)
same,Potency,7G8,7.94 µM (active)
Clc1cc(Cl)c(OCC#CI)cc1Cl,Potency,[1]; parasite line A,11.2 µM (active)
same,Potency,[1]; parasite line B,11.2 µM (active)
same,Potency,3D7,11.2 µM (active)
same,Potency,7G8,11.2 µM (active)
CN1C(=O)CN2CCc3ccccc3C2c2cc(Cl)ccc21 (configuration not stated),"activity, negative = inhibition",[1]; [2],-10.8%
same,"activity, negative = inhibition",[1]; [3],-17.4%
same,Potency,3D7,inactive
same,Potency,7G8,12.6 µM (active)
CC(C)=O,"activity, negative = inhibition",[1]; [2],-12.1%
same,Potency,3D7,inactive
same,Potency,7G8,inactive
CC1(C)S[C@@H]2[C@H](NC(=O)[C@@H](NC(=O)N3CCNC3=O)c3ccccc3)C(=O)N2[C@H]1C(=O)O,"activity, negative = inhibition",[1]; [4],9.18%
same,"activity, negative = inhibition",[1]; [5],-0.988%
same,Potency,3D7,inactive
same,Potency,7G8,inactive
CO[C@H](C(=O)[C@@H](O)[C@@H](C)O)C1Cc2cc3cc(O[C@H]4C[C@@H](O[C@H]5C[C@@H](O)[C@H](O)[C@@H](C)O5)[C@@H](O)[C@@H](C)O4)c(C)c(O)c3c(O)c2C(=O)[C@H]1O[C@H]1C[C@@H](O[C@H]2C[C@@H](O[C@H]3C[C@](C)(O)[C@H](O)[C@@H](C)O3)[C@H](O)[C@@H](C)O2)[C@H](O)[C@@H](C)O1 (some centres not stated),Potency,[1]; parasite line A,0.112 µM (active)
same,Potency,[1]; parasite line B,0.251 µM (active)
same,Potency,3D7,0.112 µM (active)
same,Potency,7G8,0.0447 µM (active)
CCCC(=O)Nc1ncnc2c1ncn2C1OC2COP(=O)(O)OC2C1OC(=O)CCC (configuration not stated),"activity, negative = inhibition",[1]; [2],6.84%
same,"activity, negative = inhibition",[1]; [3],-4.45%
same,Potency,3D7,inactive
same,Potency,7G8,inactive
C#C[C@]1(O)CC[C@H]2[C@@H]3CCC4=CCCC[C@@H]4[C@H]3C(=C)C[C@@]21CC,Potency,7G8,inactive
C=C1C(=CC=C2CCC[C@@]3(C)[C@@H]2CC[C@H]3[C@H](C)CCCC(C)C)C[C@@H](O)C[C@@H]1O,Potency,3D7,11.2 µM (active)
same,Potency,7G8,10 µM (active)
CCCCCCC(O)C/C=C/CCCCCCCC(=O)O (configuration not stated),"activity, negative = inhibition",[1]; [2],-1.16%
same,"activity, negative = inhibition",[1]; [3],3.04%
same,Potency,3D7,inactive
same,Potency,7G8,inactive
COc1cc(-c2ccc(-[n+]3nc(-c4ccccc4)nn3-c3ccc([N+](=O)[O-])cc3)c(OC)c2)ccc1-[n+]1nc(-c2ccccc2)nn1-c1ccc([N+](=O)[O-])cc1,Potency,[1]; parasite line A,10 µM (active)
same,Potency,[1]; parasite line B,11.2 µM (active)
same,Potency,3D7,11.2 µM (active)
same,Potency,7G8,11.2 µM (active)
Nc1ncnc2c1ncn2[C@@H]1O[C@H](COP(=O)(O)OP(=O)(O)OP(=O)(O)O)[C@@H](O)[C@H]1O,"activity, negative = inhibition",[1]; [2],19.4%
same,"activity, negative = inhibition",[1]; [3],9.47%
same,Potency,3D7,inactive
same,Potency,7G8,inactive
CCN(CC)CCOc1ccc(-c2nc3cc(Cl)ccc3s2)cc1,Potency,7G8,11.2 µM (active)
CC[C@@]1(O)C(=O)OCc2c1cc1n(c2=O)Cc2cc3c([N+](=O)[O-])cccc3nc2-1,Potency,[1]; parasite line A,4.47 µM (active)
same,Potency,3D7,5.01 µM (active)
same,Potency,7G8,5.01 µM (active)
Cc1ccccc1,"activity, negative = inhibition",[1]; [2],1.71%
same,"activity, negative = inhibition",[1]; [3],0.119%
same,Potency,3D7,inactive
same,Potency,7G8,inactive
CC(=O)N[C@@H](CC(=O)O)C(=O)N[C@@H](CCC(=O)O)C(=O)O (Ac-Asp-Glu-OH),"activity, negative = inhibition",[1]; [2],24.6%
same,"activity, negative = inhibition",[1]; [3],14.8%
same,Potency,3D7,inactive
same,Potency,7G8,inactive
CCCCCCCC/C=C\CCCCCCCC(=O)O,"activity, negative = inhibition",[1]; [2],12.9%
same,Potency,3D7,inactive
same,Potency,7G8,inactive
CC(=O)Oc1cc(C)c(OC(C)=O)c2ccccc12,Potency,3D7,8.91 µM (active)
same,Potency,7G8,5.01 µM (active)
